The subject of the assay is V-C8 (BRCA2-deficient hamster cells). The assay can be described thus: normalised cell viability (fraction of plate median); higher = more viable cells (less toxic). The following applies: 5 µM. In short, it runs like this:
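BRCA2-deficient hamster V-C8 cells and BRCA2-restored V-C8 cells were plated in 96-well plates, and library drugs were added 24 h later at 5 μM in 100 μl medium. Exposure lasted 3 days in screen 1 and 6 days in screen 2, next to solvent-only wells. Viability was then read by resazurin assay, median-plate normalised and averaged across triplicate wells.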

38 compounds from the supplement of paper PMC6609913 can be followed below.

SMILES strings stand for the structures. Counter-ions that a name gives are not always drawn. ± gives the standard deviation of the averaged measurements. The full ranking holds about 1,300 compounds; the median of “normalised cell viability” is about 1, and the lowest 2% start at about 0.14. Shown is part of a subset that was picked to be rich in the lowest values.

On to `Nc1nc(=O)c2c([nH]1)NC[C@@H](CNc1ccc(C(=O)N[C@@H](CCC(=O)O)C(=O)O)cc1)N2C=O` [Folinic acid calcium salt], for which the normalised cell viability reads like this: (treatment time: 3 days) 1.05 ± 0.036; (treatment time: 6 days) 1.11 ± 0.06.

Take `CCCCNc1c(C(=O)OCC)c(C)nc2c1cnn2CC` [Tracazolate hydrochloride]: the normalised cell viability reads like this: (treatment time: 3 days) 0.947 ± 0.034; (treatment time: 6 days) 1.03 ± 0.013.

The compound `CC1(C)S[C@@H]2[C@H](NC(=O)[C@H](NC(=O)N3CCNC3=O)c3ccccc3)C(=O)N2[C@H]1C(=O)O` [Azlocillin sodium salt] came in with a normalised cell viability (treatment time: 3 days) of 1.01 ± 0.015 and a normalised cell viability (treatment time: 6 days) of 0.988 ± 0.092.

With `COC1=C(OC)C(=O)C(CCCCCCCCCCO)=C(C)C1=O` [Idebenone], the normalised cell viability (treatment time: 3 days) worked out at 0.648 ± 0.036 and the normalised cell viability (treatment time: 6 days) worked out at 0.713 ± 0.04.

Compound `COc1ccccc1OCC(O)CN1CCN(CC(=O)Nc2c(C)cccc2C)CC1` (stereo unspecified) [Ranolazine] registered a normalised cell viability (treatment time: 3 days) of 1.04 ± 0.054 and a normalised cell viability (treatment time: 6 days) of 0.967 ± 0.086.

For `CCOC(=O)OC(C)OC1=C(C(=O)Nc2ccccn2)N(C)S(=O)(=O)c2ccccc21` (stereo unspecified) [Ampiroxicam], the normalised cell viability is, setting by setting: (treatment time: 3 days) 1.03 ± 0.055; (treatment time: 6 days) 1.02 ± 0.041.

For the compound `Cc1ncc([N+](=O)[O-])n1CCO` [Metronidazole], the normalised cell viability turned out to be 0.914 ± 0.088 (treatment time: 3 days) and 1.04 ± 0.058 (treatment time: 6 days).

For the compound `C=CC(N)CCC(=O)O` (stereo unspecified) [Vigabatrin], the normalised cell viability amounted to 1.04 ± 0.061 (treatment time: 3 days) and 1.03 ± 0.042 (treatment time: 6 days).

`COc1ccc2[nH]cc(CCNC(C)=O)c2c1` [Melatonin]: the normalised cell viability was determined as 1.16 ± 0.068 (treatment time: 3 days) and 1 ± 0.058 (treatment time: 6 days).

As to `CCOC(=O)Nc1ccc2c(c1)N(C(=O)CCN1CCOCC1)c1ccccc1S2` [Moricizine hydrochloride], the normalised cell viability was 1.1 ± 0.13 (treatment time: 3 days) and 1.13 ± 0.083 (treatment time: 6 days).

Regarding `CC(C)(C)C(=O)OCOC(=O)[C@@H]1N2C(=O)[C@@H](/N=C/N3CCCCCC3)[C@H]2SC1(C)C` [Pivmecillinam hydrochloride], the normalised cell viability (treatment time: 3 days) was 0.959 ± 0.056 and the normalised cell viability (treatment time: 6 days) amounted to 1.01 ± 0.039.

In the case of `CCN(CC)CCCC(C)Nc1c2ccc(Cl)cc2nc2ccc(OC)cc12` (stereo unspecified) [Quinacrine dihydrochloride dihydrate], the normalised cell viability reads like this: (treatment time: 3 days) 0.123 ± 0.011; (treatment time: 6 days) 0.108 ± 0.009.

In the case of `CCCCCNC(=N)N/N=C/c1c[nH]c2ccc(OC)cc12` [Tegaserod maleate], the normalised cell viability (treatment time: 3 days) was 0.124 ± 0.011 and the normalised cell viability (treatment time: 6 days) came out at 0.164 ± 0.016.

Take `Clc1ccc(C(Cn2ccnc2)OCc2c(Cl)cccc2Cl)c(Cl)c1` (stereo unspecified) [Isoconazole]: the normalised cell viability runs as follows: (treatment time: 3 days) 1.12 ± 0.04; (treatment time: 6 days) 1.09 ± 0.045.

As to `Cc1ccc2c(c1)c1c3n2CCNC3CCC1` (stereo unspecified) [Pirlindole mesylate], the normalised cell viability was determined as 0.904 ± 0.084 (treatment time: 3 days) and 0.9725 ± 0.0077 (treatment time: 6 days).

In the case of `CC(=O)O[C@H]1C[C@@H]2CC[C@@H]3[C@H](CC[C@@]4(C)[C@H]3C[C@H]([N+]3(C)CCCCC3)[C@@H]4OC(C)=O)[C@@]2(C)C[C@@H]1N1CCCCC1` [Vecuronium bromide], the normalised cell viability was 1.01 ± 0.047 (treatment time: 3 days) and 1.04 ± 0.036 (treatment time: 6 days).

With `CC/C(=C(\c1ccccc1)c1ccc(OCCN(C)C)cc1)c1ccccc1` [Tamoxifen citrate], the normalised cell viability was 0.837 ± 0.019 (treatment time: 3 days) and 0.767 ± 0.035 (treatment time: 6 days).

On to `CC(O)(P(=O)(O)O)P(=O)(O)O` [Etidronic acid, disodium salt], for which the normalised cell viability reads like this: (treatment time: 3 days) 1.03 ± 0.024; (treatment time: 6 days) 1.05 ± 0.046.

`COc1cc([C@@H]2c3cc4c(cc3[C@@H](O[C@@H]3O[C@@H]5CO[C@@H](C)O[C@H]5[C@H](O)[C@H]3O)[C@H]3COC(=O)[C@H]23)OCO4)cc(OC)c1O` [Etoposide] had a normalised cell viability (treatment time: 3 days) of 0.155 ± 0.0057 and a normalised cell viability (treatment time: 6 days) of 0.133 ± 0.017.

As to `CC(=O)OCC(=O)[C@@]1(OC(C)=O)[C@@H](C)C[C@H]2[C@@H]3C[C@H](F)C4=CC(=O)C=C[C@]4(C)[C@@]3(F)[C@@H](O)C[C@@]21C` [Diflorasone Diacetate], the normalised cell viability was 1.18 ± 0.074 (treatment time: 3 days) and 1.02 ± 0.051 (treatment time: 6 days).

Take `CC(C)(C)c1ccc(C(O)CCCN2CCC(C(O)(c3ccccc3)c3ccccc3)CC2)cc1` (stereo unspecified) [Terfenadine]: the normalised cell viability is, setting by setting: (treatment time: 3 days) 0.13 ± 0.0051; (treatment time: 6 days) 0.1 ± 0.0041.

With `O=C(Nc1ccc([N+](=O)[O-])cc1Cl)c1cc(Cl)ccc1O` [Niclosamide], the normalised cell viability was 0.124 ± 0.0032 (treatment time: 3 days) and 0.0967 ± 0.0062 (treatment time: 6 days).

Turning to `CCCNC(C)C(=O)Nc1c(C)csc1C(=O)OC` (stereo unspecified) [Articaine hydrochloride], the normalised cell viability reads like this: (treatment time: 3 days) 1.03 ± 0.024; (treatment time: 6 days) 1.06 ± 0.084.

Turning to `CN(CCCCCCCCCCN(C)C(=O)Oc1cccc([N+](C)(C)C)c1)C(=O)Oc1cccc([N+](C)(C)C)c1` [Demecarium bromide], the normalised cell viability is, setting by setting: (treatment time: 3 days) 0.828 ± 0.022; (treatment time: 6 days) 0.812 ± 0.013.

`CCN(CC)CCCC(C)Nc1ccnc2cc(Cl)ccc12` (stereo unspecified) [Chloroquine diphosphate]: the normalised cell viability is, setting by setting: (treatment time: 3 days) 0.756 ± 0.026; (treatment time: 6 days) 0.76 ± 0.0079.

With `CC(C)(S)[C@@H](N)C(=O)O` [Penicillamine], the normalised cell viability runs as follows: (treatment time: 3 days) 0.964 ± 0.074; (treatment time: 6 days) 1.04 ± 0.097.

Consider `N=C(NCCCCCCNC(=N)NC(=N)Nc1ccc(Cl)cc1)NC(=N)Nc1ccc(Cl)cc1` [Chlorhexidine], for which the normalised cell viability runs as follows: (treatment time: 3 days) 0.129 ± 0.0057; (treatment time: 6 days) 0.101 ± 0.0054.

Turning to `Cc1cn([C@H]2C=C[C@@H](CO)O2)c(=O)[nH]c1=O` [Stavudine], the normalised cell viability stood at 1.05 ± 0.077 (treatment time: 3 days) and 1.23 ± 0.35 (treatment time: 6 days).

As to `C=C1C(=O)O[C@H]2[C@H]1CC/C(C)=C/CC[C@@]1(C)O[C@@H]21` [Parthenolide], the normalised cell viability by setting is: (treatment time: 3 days) 0.199 ± 0.017; (treatment time: 6 days) 0.416 ± 0.11.

With `CC(=O)Nc1ccc(CC(=O)O)cc1` [Actarit], the normalised cell viability (treatment time: 3 days) turned out to be 1.05 ± 0.015 and the normalised cell viability (treatment time: 6 days) stood at 1.03 ± 0.038.

`N[C@@H](C(=O)N[C@@H]1C(=O)N2C(C(=O)O)=C(Cl)CC[C@H]12)c1ccccc1` [Loracarbef]: the normalised cell viability is, setting by setting: (treatment time: 3 days) 1.05 ± 0.1; (treatment time: 6 days) 1.06 ± 0.033.

Take `CC(C)NC(=N)NC(=N)Nc1ccc(Cl)cc1` [Proguanil hydrochloride]: the normalised cell viability reads like this: (treatment time: 3 days) 0.196 ± 0.012; (treatment time: 6 days) 0.189 ± 0.014.

For the compound `CS(=O)(=O)c1ccc(C2=C(c3ccccc3)C(=O)OC2)cc1` [Rofecoxib], the normalised cell viability is, setting by setting: (treatment time: 3 days) 1.02 ± 0.065; (treatment time: 6 days) 1.02 ± 0.016.

Consider `C=CC[N@@+]12CC[C@@]34c5ccccc5N5/C=C6/[C@H]7C[C@H]8[C@@]9(CC[N@@+]8(CC=C)C/C7=C/CO)c7ccccc7N(/C=C(/[C@@H](C[C@@H]31)/C(=C\CO)C2)[C@H]54)[C@@H]69` [Alcuronium chloride], for which the normalised cell viability is 0.939 ± 0.13 (treatment time: 3 days) and 1.03 ± 0.079 (treatment time: 6 days).

As for `CCN(CC)CCc1nc(-c2ccccc2)no1` [Oxalamine citrate salt], the normalised cell viability is, setting by setting: (treatment time: 3 days) 0.986 ± 0.061; (treatment time: 6 days) 0.933 ± 0.14.

Regarding `CC(C)(C)NC[C@H](O)c1ccc(O)c(CO)c1` [Levalbuterol hydrochloride], the normalised cell viability is, setting by setting: (treatment time: 3 days) 1.03 ± 0.049; (treatment time: 6 days) 0.99 ± 0.13.

As to `N=C(N)NC(=N)NCCc1ccccc1` [Phenformin hydrochloride], the normalised cell viability by setting is: (treatment time: 3 days) 0.955 ± 0.035; (treatment time: 6 days) 0.96 ± 0.052.

For the compound `COc1cccc(N(C)C(=S)Oc2ccc3c(c2)CCCC3)n1` [Liranaftate], the normalised cell viability is 0.805 ± 0.038 (treatment time: 3 days) and 0.74 ± 0.046 (treatment time: 6 days).
